Results on 35 compounds are retold here after PubChem BioAssay AID720690 (Broad Institute, 2013).

Measured potencies and affinities stand elsewhere. Calls of active or inactive are those of the source.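 The calls were made as follows: active = every repeat run showing a signal drop whose fitted half-maximal concentration is at most twice the top tested concentration; inconclusive = repeat runs disagree, or flat partial drop, or poor fit; inactive = the rest.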

The assay is described as follows: HEK293T cytotoxicity, dose response, cytotoxicity control for miR-122 modulator project, cell-based, activator set, cherry-pick (AID 720690).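 Also: 0% = neutral control wells and -100% = MG132 cytotoxic control wells.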 To be noted: HEK293T viability, CellTiter-Glo luminescence, 48 h; series mostly up to 26 µM; activity change, negative = cytotoxicity: at the top concentration. (Cellular ATP, detected with luciferase, serves as a proxy for viable cell number.)
For `CCCNC(=O)Nc1ccc2c(c1)OC[C@H](C)N(CCC)C[C@H](C)[C@H](OC)CN(C)C2=O`, the “activity change, negative = cytotoxicity” value is -12.6% (inactive).
`C/C=C/c1ccc([C@H]2[C@@H](CO)N(C(C)=O)[C@@H]2CN(C(=O)COC)C(C)C)cc1`: the “activity change, negative = cytotoxicity” value is 2.1% (inactive).
Consider `CCC(=O)N1[C@H](CO)[C@@H](c2ccccc2)[C@@H]1CN(C(C)C)S(C)(=O)=O`, for which the “activity change, negative = cytotoxicity” value is 1.18% (inactive).
Under `COc1cccc(C(=O)Nc2ccc3c(c2)C(=O)N(C)[C@H]2CC[C@H](CC(=O)NCc4ccc(F)cc4)O[C@H]2CO3)c1` stands -30.3% (inactive); under `Cc1cc(C)c2c(c1)/C(=C/C(=O)c1ccc(Br)s1)C(=O)N2`, 4.2% (inactive); under `CCCNC(=O)C[C@H]1CC[C@@H]2[C@H](COc3ccc(NS(=O)(=O)c4ccccc4C)cc3C(=O)N2C)O1`, -4.31% [at 23.5 µM] (inactive).
Take `C/C=C/c1ccc([C@H]2[C@@H](CNC(=O)c3ccncc3)N(C(=O)CC)[C@H]2CO)cc1`: the “activity change, negative = cytotoxicity” value is -7% [at 23.5 µM] (inactive).
Under `CCN(C[C@H]1[C@H](c2ccccc2)[C@H](CO)N1C(=O)COC)S(C)(=O)=O` stands -10.6% [at 23.5 µM] (inactive).
Under `c1ccc(-n2nnnc2NCCc2c[nH]c3ccccc23)cc1` stands -12.3% (inactive).
Under `CCN(C[C@@H]1[C@@H](c2ccc(C3=CCCCC3)cc2)[C@@H](CO)N1CC1CC1)C(C)=O` stands -22.1% (inactive); under `CCS(=O)(=O)Nc1ccc2c(c1)C(=O)N(C)[C@@H]1CC[C@@H](CC(=O)NCCCN3CCOCC3)O[C@@H]1CO2`, -12.1% (inactive).
With `CC(=O)N1[C@H](CO)[C@@H](c2ccccc2)[C@H]1CN(C(=O)NC(C)C)C1CCCC1`, the “activity change, negative = cytotoxicity” value was -6.13% (inactive).
Under `C/C=C/c1ccc2c(c1)O[C@H](CN(C)C(=O)NCCC)[C@H](C)CN([C@@H](C)CO)S2(=O)=O` stands 1.6% (inactive); under `CCNC(=O)Nc1ccc2c(c1)C(=O)N(C)[C@H]1CC[C@H](CC(=O)NCCOC)O[C@@H]1CO2`, -2.1% (inactive); under `CCN(C[C@@H]1[C@@H](c2ccccc2)[C@@H](CO)N1C(=O)COC)S(C)(=O)=O`, -8.83% [at 23.5 µM] (inactive).
Under `CO[C@@H]1CN(C)C(=O)c2cc(NC(=O)NC(C)C)ccc2OC[C@H](C)N(Cc2cncnc2)C[C@H]1C` stands 3.49% (inactive); under `COC(=O)C[C@H]1CC[C@@H]2[C@@H](COc3ccc(NC(=O)Nc4cccc(F)c4)cc3C(=O)N2C)O1`, -5.97% (inactive).
Under `CCCNC(=O)Nc1ccc2c(c1)C(=O)N(C)[C@@H]1CC[C@H](CC(=O)O)O[C@H]1CO2` stands 3.13% (inactive).
As to `Cc1ccc(S(=O)(=O)NCCCNS(C)(=O)=O)cc1`, the “activity change, negative = cytotoxicity” value was 7.67% (inactive).
Under `CCCNC(=O)C[C@@H]1CC[C@@H]2[C@H](COc3ccc(NC(=O)Nc4ccccc4F)cc3C(=O)N2C)O1` stands 2.78% (inactive).
As to `CN(C)CCCNC(=O)C[C@H]1CC[C@H]2[C@H](COc3ccc(NS(C)(=O)=O)cc3C(=O)N2C)O1`, the “activity change, negative = cytotoxicity” value was -23.2% [at 23.5 µM] (inactive).
Under `CC(C)C#Cc1ccc2c(c1)O[C@H](CN(C)C(=O)c1ccncc1)[C@H](C)CN([C@H](C)CO)S2(=O)=O` stands 1.9% (inactive).
Under `Cc1cccc(NC(=O)Nc2ccc3c(c2)C(=O)N(C)[C@H]2CC[C@@H](CC(=O)NCc4ccccc4Cl)O[C@H]2CO3)c1` stands -11.4% (inactive); under `Clc1ccc(CSc2nnc(-c3ccncc3)o2)c(Cl)c1`, -8.49% (inactive); under `Cc1cc(C(F)F)n2ncc(C(=O)NCCc3ccccc3Cl)c2n1`, -0.237% (inactive).
Under `COCC(=O)NC[C@@H]1[C@H](c2ccc(C3=CCCC3)cc2)[C@H](CO)N1C(=O)C1CC1` stands -13.9% (inactive); under `CC(C)NC(=O)Nc1ccc2c(c1)C(=O)N(C)[C@@H]1CC[C@H](CC(=O)NCC(F)(F)F)O[C@H]1CO2`, 6.41% (inactive).
Regarding `C[C@@H]1CN([C@@H](C)CO)C(=O)c2cc(NC(=O)NC3CCCCC3)ccc2O[C@@H]1CN(C)C(=O)Nc1ccc2c(c1)OCO2`, the “activity change, negative = cytotoxicity” value is -8.64% (inactive).
In the case of `C[C@H]1CN([C@@H](C)CO)C(=O)c2cc(C#Cc3cccnc3)cnc2O[C@H]1CN(C)S(=O)(=O)c1ccccc1F`, the “activity change, negative = cytotoxicity” value was -5.37% (inactive).
Under `CCCNC(=O)N1[C@H](CNC(C)=O)[C@H](c2ccc(C3=CCCC3)cc2)[C@@H]1CO` stands 0.113% (inactive).
For the compound `COCC(=O)N(C[C@@H]1N[C@H](CO)[C@H]1c1ccc(-c2cccnc2)cc1)C(C)C`, the “activity change, negative = cytotoxicity” value was -2.06% (inactive).
Under `CCC(=O)N1[C@H](CO)[C@@H](c2ccccc2)[C@H]1CN(C(C)C)S(C)(=O)=O` stands -14.6% (inactive); under `CCOc1cc(C(=O)NC(C)COC)cc(OCC)c1OCC` (stereo not given), 0.828% (inactive).
Under `COc1cccc(NC(=O)C[C@@H]2CC[C@@H]3[C@@H](COc4ccc(NS(=O)(=O)c5cccc(F)c5)cc4C(=O)N3C)O2)c1` stands -6.79% [at 23.5 µM] (inactive).
Under `CC(=O)Nc1ccc2c(c1)C(=O)N(C)[C@H]1CC[C@H](CC(=O)NC3CCCCC3)O[C@@H]1CO2` stands -5.08% (inactive).
